In all, about 52,000 compounds went through this assay and about 4,300 (8.3%) were called active. This is one part of a sample in which actives are shown more often than they occur. No stated cut-off is given here; in the data, active means survival mostly below about 52% (no sharp cut-off); inactive means mostly above about 56%.
test system: DeltatarO mutant; assay: S. aureus survival, RN4220 and DeltatarO strains – OD600, teichoic acid synthesis inhibitors, primary screen (AID 463173); settings: S. aureus RN4220 wild type/DeltatarO growth, OD600, 18 h, hits give low values, screened at 18.75 µg/mL (by protocol)

Compound	survival
CCCC1=Nc2cc(C(=O)N3CCC(C)CC3)ccc2Sc2ccc(C)cc21	97% (inactive)
Cc1cc(NC(=O)c2ccc(-c3ccc(Cl)cc3)o2)cc(-c2nc3ncccc3o2)c1O	88% (inactive)
O=C(NCc1ccc(Cl)cc1)c1cnc2sc(N3CCCC3)nn2c1=O	72% (inactive)
COc1cc(NC(=O)c2nc3cc(C)c(C)cc3n(C)c2=O)cc(OC)c1OC	94% (inactive)
Cc1csc(=Nc2ccccc2)n1-c1ccccc1	81% (inactive)
COc1ccc(NC(=O)CSc2nccn2Cc2ccco2)cc1OC	73% (inactive)
CCN1CCN(c2ncc3c(n2)CCN(Cc2cc(Br)cs2)C3)CC1	6% (active)
CC(=O)NNc1ncnc2c1cnn2-c1ccccc1	46% (active)
CCN(Cc1ccccc1)S(=O)(=O)c1cc(Br)cc2c1N(C(=O)C1CC1)CC2	58% (inactive)
COc1cccc(-c2cc(C(=O)Nc3ccc(OC)cc3OC)no2)c1	56% (inactive)
COc1ccc2c(Sc3ccccc3)c(C(=O)NCCCN3CCCCC3)[nH]c2c1	54% (inactive)
CCOC(=O)c1cc2sccc2n1CC(=O)NC1CCC(C)CC1 (stereo unspecified)	95% (inactive)
O=C(Nc1ccc2nn(-c3ccccc3)nc2c1)c1ccc(-c2cccc(Cl)c2)o1	105% (inactive)
CCOCCCN(Cc1ccco1)C(=O)c1cc2c(s1)-c1c(C)cccc1OC2	-3% (active)
Cc1cccc(-c2cc3nc(C)cc(NCCCn4ccnc4)n3n2)c1	88% (inactive)
CC(C)CCNC(=O)c1ccc2c(c1)N(C)C(=O)c1ccccc1S2	-5% (active)
COc1ccc(S(=O)(=O)NCc2ccc3c(c2)CCN3C(=O)c2ccc(C)cc2)cc1Cl	112% (inactive)
Cc1ccccc1C(=O)Nc1ccc(C(=O)OCc2cc(=O)n3c4c(sc3n2)CCCC4)cc1	118% (inactive)
COc1cc2ccccc2cc1C(=O)Nc1ccc(Cl)c(-c2nc3ccccc3o2)c1	40% (active)
Cc1cccc(NCN2C(=O)S/C(=C/c3ccc(N(C)C)cc3)C2=O)c1	73% (inactive)
COc1ccc(-c2noc(CNC(=O)c3ccccc3Br)n2)cc1	51% (inactive)
O=C(NCCc1csc(-c2cccc(F)c2)n1)c1ccc(Br)o1	83% (inactive)
CCC(C)NC(=O)CSc1nc(-c2ccc(F)cc2)cc(C(F)(F)F)n1 (stereo unspecified)	86% (inactive)
COc1ccc(C(=O)Nc2nnc(S(=O)(=O)N3CCN(c4ccc(C)cc4)CC3)s2)cc1	48% (active)

Compound	survival
CCC1CCCCN1C1CC(=O)N(c2ccc(NC(C)=O)cc2)C1=O (stereo unspecified)	96% (inactive)
CC(=O)N1CCCc2cc(S(=O)(=O)N3CCCC(C(=O)Nc4cccc(F)c4)C3)ccc21 (stereo unspecified)	87% (inactive)
O=C(c1ccc(CS(=O)c2ccccc2Cl)o1)N1CCN(c2cccc(Cl)c2)CC1 (stereo unspecified)	51% (active)
CC(=O)c1ccc(N2CCN(c3ccc(NC(=O)c4ccc(F)cc4)cc3C(=O)O)CC2)cc1	55% (inactive)
CCOc1ccc(OCC)c(Nc2nc3ccc(C(=O)c4ccccc4)cc3n3cnnc23)c1	77% (inactive)
CCOc1ccc(-c2nc(CSCC(=O)NCc3ccc(C)cc3)c(C)o2)cc1	78% (inactive)
O=C(O)c1c2c(nc3ccc(F)cc13)CCCC2	89% (inactive)
NC(=O)CN1C(=O)C(O)(CC(=O)/C=C\c2ccccc2)c2ccccc21 (stereo unspecified)	96% (inactive)
Cc1cc(NC(=O)c2cc(-c3cccc(Cl)c3)on2)nn1Cc1ccc(Cl)cc1	43% (active)
COc1cccc(NC(=O)CSc2nnc(-c3cccs3)o2)c1	52% (inactive)
COc1ccc(N2CCN(c3ncnc4c3cnn4-c3ccc(C)c(Cl)c3)CC2)cc1	96% (inactive)
CC(C)(C)n1cnc2cc(NCc3ccccc3Cl)ccc21	7% (active)
Cc1cc(C)cc(NC(=O)C(Cc2ccccc2)NS(=O)(=O)c2ccc3c(c2)CCC(=O)N3)c1 (stereo unspecified)	77% (inactive)
CCCCCn1c(CCCNC(=O)c2ccccc2)nc2ccccc21	59% (inactive)
COc1ccc(Nc2cc(C(=O)NCc3ccccc3)c3ccccc3n2)cc1	97% (inactive)
COc1ccc(Nc2c3c(nc4ccc(NC(=O)/C=C/c5cccc(OC)c5OC)cc24)CCCC3)cc1OC	66% (inactive)
CCN=C1Sc2nc3ccc(OCC)cc3cc2CN1CCOC	104% (inactive)
CCS(=O)(=O)c1ncc(N(Cc2ccccc2)Cc2ccco2)c(C(=O)Nc2ccc(C)c(C)c2)n1	52% (inactive)
CCOc1ccc(NS(=O)(=O)c2ccc(-c3cc(C)no3)s2)cc1	87% (inactive)
O=C(c1ccco1)N(Cc1cccs1)c1ccc(F)cc1	111% (inactive)
COc1ccc(S(=O)(=O)c2c(SC)nn(Cc3ccccc3C)c2NC(C)=O)cc1	55% (inactive)
O=C(O)CCc1ccco1	98% (inactive)
Cc1ccccc1N1CC(c2nc3ccccc3n2Cc2ccc(Br)cc2)CC1=O (stereo unspecified)	25% (active)
COc1cccc(CNc2nc3ccccc3c3nc(-c4cccc(C)c4)nn23)c1	31% (active)

Compound	survival
CCOC(=O)c1scc(-c2ccccc2)c1S(=O)(=O)Nc1cc(OC)cc(OC)c1	89% (inactive)
O=C(NCCc1cccs1)c1ccc(Cn2c(SCc3ccccc3)nc3cccnc32)cc1	99% (inactive)
COc1ccc2nc(SCC(O)c3cccc(Br)c3)[nH]c2c1 (stereo unspecified)	76% (inactive)
Cc1ccc(-c2nc3c(c(SCC(=O)N(C)c4ccccc4)n2)Cc2c(CO)cnc(C)c2O3)cc1	64% (inactive)
O=C(COc1ccc(F)cc1)Nc1nnc(S(=O)(=O)N2CCCC2)s1	39% (active)
Fc1ccc2ncc3c(-c4ccccc4)n[nH]c3c2c1	83% (inactive)
CN(C)C(=O)COc1ccc(S(=O)(=O)c2ccc(OCC(=O)N(C)C)cc2)cc1	109% (inactive)
Cc1ccc(NC(=O)C2CCN(C(=O)c3cnn(-c4ccccc4)c3-n3cccc3)CC2)cc1	93% (inactive)
Cc1cc(Cl)ccc1NC(=O)c1cccc(NC(=O)N2CCSc3ncccc32)c1	74% (inactive)
Cc1ccc(C=C2C(=O)N(C)C(=O)N(C)C2=O)cc1	82% (inactive)
CCc1cccc(CC)c1NC(=O)c1ccc2c(c1)CCN2S(=O)(=O)c1ccccc1	60% (inactive)
CC(=O)N1CCCc2cc(S(=O)(=O)N3CCC(C(=O)NC4CCCCC4)CC3)ccc21	94% (inactive)
CCc1nnc2c(Nc3ccccc3Br)nc3ccccc3n12	93% (inactive)
COc1cccc(C(=O)Nc2nc(-c3ccc(Br)cc3)ns2)c1	65% (inactive)
C=CCn1c(C)c(C=C(C#N)C#N)c2ccccc21	99% (inactive)
COc1ccc(Cl)cc1Nc1ccc2cc(S(=O)(=O)N3CCCCC3)ccc2n1	83% (inactive)
Cc1ccc(CN(Cc2ccco2)C(=O)COc2ccccc2C)cc1	40% (active)
Cc1ccc(NC(=O)C(Cc2ccccc2)n2cccc2)cc1 (stereo unspecified)	76% (inactive)
CCOc1cc(C(=O)OCc2cc(=O)n3nc(C4CC4)sc3n2)cc(OCC)c1OCC	79% (inactive)
CCOC(=O)c1ccc2nc(C)cc(Nc3ccc(OC(C)C)cc3)c2c1	133% (inactive)
CCOc1ccc(NC(=O)CCNS(=O)(=O)c2cccc3nonc23)cc1	70% (inactive)
COc1cccc(NC(=O)CSc2ncc3c(n2)-c2ccc(Cl)cc2N(C)S3(=O)=O)c1	37% (active)
Cc1ccc(C)c(CN2C(=O)c3ccccc3S(=O)c3ccc(C(=O)NCCC4=CCCCC4)cc32)c1 (stereo unspecified)	52% (inactive)
Cc1ccc2nc(NC(=O)CSc3nccn3-c3ccc(Cl)cc3)sc2c1	71% (inactive)

Compound	survival
CCCc1cc(N2CCN(c3cccc(C)c3C)CC2)n2cnnc2n1	52% (inactive)
COc1ccc(CNC(=O)CN(c2ccccc2)S(=O)(=O)N(C)C)cc1	145% (inactive)
O=C(Nc1nc2n(n1)C(c1ccc(F)cc1)C=C(c1ccccc1)N2)c1cccc([N+](=O)[O-])c1 (stereo unspecified)	99% (inactive)
O=C(Cc1csc2ccccc12)NCc1ccc(F)cc1	71% (inactive)
COc1ccc(-n2c(SC)nc3sc4c(c3c2=O)CCN(C(C)=O)C4)cc1	127% (inactive)
COc1ccc(N2CCN(C(=O)Cn3nc(Cc4cccnc4)c4ccccc4c3=O)CC2)cc1	108% (inactive)
CC(=O)c1ccc(S(=O)(=O)Nc2ccc(-c3cn4c(C)csc4n3)cc2)cc1	-5% (active)
Cc1cccc(NC(=O)c2ccccc2)n1	93% (inactive)
COc1ccc(/C=C/c2nc(C#N)c(N3CCC(C)CC3)o2)cc1OC	81% (inactive)
COc1ccc(S(=O)(=O)N2CCC(C(=O)Nc3ccc(Oc4ccccc4)cc3)CC2)cc1	72% (inactive)
COc1ccc(CN2CCN(c3ncnc4sc5c(c34)CC(C)CC5)CC2)cc1F (stereo unspecified)	83% (inactive)
COc1ccc(-n2c(=O)c3c4c(sc3n(Cc3ccc(F)cc3)c2=O)CCCC4)c(OC)c1	47% (inactive)
N#Cc1c2c(c(N3CCOCC3)[nH]c1=S)CCCC2	94% (inactive)
Cc1ccc(C2c3c(-c4cc(C)ccc4O)n[nH]c3C(=O)N2Cc2ccco2)cc1 (stereo unspecified)	1% (active)
CCOc1ccc(OCC)c(NC(=O)C2CCCN(S(=O)(=O)c3cc(Br)cc4c3N(C(=O)CC)CC4)C2)c1 (stereo unspecified)	100% (inactive)
CCOc1ccc(NS(=O)(=O)c2ccc3[nH]cc(C(=O)NC4CCCC4)c(=O)c3c2)cc1	39% (active)
O=C(Nc1ccccc1C(=O)OCc1cc(=O)n2c3c(sc2n1)CCCC3)c1ccccc1	107% (inactive)
O=C(COc1ccccc1F)Nc1ccc(Cl)c(-c2nc3ccccc3[nH]2)c1	33% (active)
CCCCCn1c(-c2cccc(C)c2)nc2ccccc21	-2% (active)
CCOc1ccc(CCNC(=O)c2nnc(Cc3ccc(Cl)cc3Cl)o2)cc1OCC	83% (inactive)
CCc1ccc(NC(=O)Cn2ccn(-c3ccc(C)c(C)c3)c(=O)c2=O)cc1	104% (inactive)
COc1ccc(-n2ncc(C(=O)NCCCN3CCCCC3)c2C2CCN(C(=O)OC(C)(C)C)CC2)cc1	73% (inactive)
Cc1ccc2c(c1)C(c1ccccc1)N(C(=O)Cc1ccc(F)cc1)CC(=O)N2 (stereo unspecified)	55% (inactive)
COc1ccc(/C=C/C(=O)Nc2nc3n(n2)C(c2ccccc2)C=C(c2ccc(Cl)cc2)N3)cc1 (stereo unspecified)	77% (inactive)

— PubChem BioAssay AID463173 (ICCB-Longwood Screening Facility, Harvard Medical School, 2010)
